PubChem BioAssay AID1159580 (chemical genetic matrix, 2015)
Out of some 5,500 compounds screened, about 2,000 (36%) were called active. About 18% were inconclusive and are not listed. Rule as the data show it: active = normalized growth mostly below about 0.91 (no sharp cut-off); inconclusive = no clear call, values can overlap the other calls; inactive = mostly above about 0.92. The list shows a part of the results.

Assay: chemical genetic growth profiling, strain panel (AID 1159580);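 also: tested at 20 µM; growth read once vehicle control cultures reached saturation at 30 °C; 1 = growth at the plate median or of vehicle wells; lower values mean less growth of the strain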
Conditions: S. cerevisiae deletion strains, growth OD

Measured: normalized growth

COc1ccc(-c2cc(=O)c3c(OC)c(OC)c(OC)cc3o2)cc1OC
inactive: locus YHR030C, strain SLT2, active compounds read low 1.03 | locus YHR079C, strain IRE1, active compounds read low 1.02 | locus YJL095W, strain BCK1, active compounds read low 0.974 | locus YJR066W, strain TOR1, active compounds read low 0.99 | locus YLR113W, strain HOG1, active compounds read low 0.968 | locus YNL183C, strain NPR1, active compounds read low 0.936 | locus YOR231W, strain MKK1, active compounds read low 1.02 | locus YPL256C, strain CLN2, active compounds read low 1
